From PubChem BioAssay AID1159537 (DiRusso Lab, Biochemistry Department, University of Nebraska, 2015)
Out of some 44,000 compounds screened, about 370 (0.84%) were called active. No rule for the calls is given here. The entries come from a sample that favours actives as a whole.

experiment: compounds raising algal triacylglycerol storage – qHTS, Chlamydomonas reinhardtii, primary screen (AID 1159537); conditions: Chlamydomonas reinhardtii TAG, Nile Red fluorescence, 72 h;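 also: hits raise Nile Red signal meaning more stored TAG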

SMILES | outcome
CCN1CCN(CC2=CC[C@H]3C[C@@H]2C3(C)C)CC1 | inactive [screened at 10 µM (by protocol)]
CN1CCN(Cc2cc(Br)cs2)CC1 | inactive [screened at 10 µM (by protocol)]
COc1ccccc1N1CCN(Cc2cccc([N+](=O)[O-])c2)CC1 | inactive
Fc1cccc(Cl)c1CN1CCN(c2ccccc2)CC1 | inactive
Cc1ccc(C)c(N2CCN(Cc3ccc([N+](=O)[O-])cc3)CC2)c1 | active
CCN(CC)CCNc1ccc([N+](=O)[O-])c2cccnc12 | inactive [screened at 10 µM (by protocol)]
CCC1(c2ccccc2)C(=O)NC(=O)N(C)C1=O (stereo not given) | inactive
Nc1ccc(-c2ccc(N)c(N)c2)cc1N | inactive [screened at 10 µM (by protocol)]
CN1CCCN(CC2=CC[C@H]3C[C@@H]2C3(C)C)CC1 | active [screened at 10 µM (by protocol)]
O=C(Nc1cccc(OC(=O)N2CCCCC2)c1)N1CCOCC1 | inactive
O=[N+]([O-])c1ccc(CN2CCN(c3cccc(Cl)c3)CC2)cc1 | inactive
CCN(CC)CC#CCOc1ccccc1 | active [screened at 10 µM (by protocol)]
N#CC(/C=C/c1ccccc1)N1CCOCC1 (stereo not given) | inactive
Cc1cccc(OCC(=O)N2CCN(Cc3ccccc3)CC2)c1C | inactive [screened at 10 µM (by protocol)]
O=c1cccc2n1CC1CC2CN(c2nc(N3CCOCC3)nc(N3CCOCC3)n2)C1 (stereo not given) | inactive
